What all share (assay): NCI-60 one-dose screen, 48 h (100 = growth as untreated, 0 = no growth, -100 = all killed)
For one test, the system named is HCT-15 colon. Conditions: 10 µM unless noted.
A further test concerns SNB-75 CNS. To be noted: 10 µM unless noted.
Another test concerns SNB-19 CNS. To be noted: 10 µM unless noted.
A further test has as its system U251 CNS. To be noted: 10 µM unless noted.
A further test has as its system PC-3 prostate. Conditions: 10 µM unless noted.
Another test deals with SK-MEL-5 melanoma. To be noted: 10 µM unless noted.
A further test deals with UACC-62 melanoma. Conditions: 10 µM unless noted.
The next test has as its system LOX IMVI melanoma. To be noted: 10 µM unless noted.
The next test relates to SK-MEL-28 melanoma. Conditions: 10 µM unless noted.
The next test concerns EKVX NSCLC. Conditions: 10 µM unless noted.
A further test concerns SN12C renal. To be noted: 10 µM unless noted.
The next test concerns UO-31 renal. Conditions: 10 µM unless noted.
The subject of the next test is TK-10 renal. To be noted: 10 µM unless noted.
The subject of a further test is ACHN renal. Conditions: 10 µM unless noted.
The subject of another test is CAKI-1 renal. To be noted: 10 µM unless noted.
For the next test, the system named is A498 renal. Conditions: 10 µM unless noted.
The subject of another test is CCRF-CEM leukemia. To be noted: 10 µM unless noted.
The next test deals with MOLT-4 leukemia. To be noted: 10 µM unless noted.
The next test concerns SK-MEL-2 melanoma. Conditions: 10 µM.

This is part of a sample that, as a whole, favours compounds with a hit. Of some 83,000 tested, about 20% had one in any assay.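 Step 1: grow cells in 96-well plates. Step 2: add test compound at a single concentration. Step 3: incubate 48 h. Step 4: record percent growth.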 A number with no mark means an inactive call. Calls of active or inactive are those of the source. How the source made its calls: active means growth percent below 10; inactive means the rest.

The values below come from PubChem BioAssay (NCI).

Regarding `Cc1cc(C(O)CN(C)C)cc2c1ccc1cc(C(C)C)ccc12` (centres undefined), the growth in the test with HCT-15 colon was -38.7% (active); in the test on SNB-75 CNS, -63.5% (active); in the test with SNB-19 CNS, 59%; with U251 CNS, -48.8% (active); with PC-3 prostate, 48.6%; with SK-MEL-5 melanoma, -93.1% (active). Moreover, the growth was -81.2% (active) in the test on UACC-62 melanoma; -100% (active) with LOX IMVI melanoma; -100% (active) in the test on SK-MEL-28 melanoma; 84.5% in the test with EKVX NSCLC; 62.6% in the test on SN12C renal; 26.4% in the test on UO-31 renal. The growth with TK-10 renal was -62.1% (active); in the test with ACHN renal, -28.6% (active); in the test on CAKI-1 renal, 8.02% (active); in the test with A498 renal it was 76.8%; with CCRF-CEM leukemia it was 3.14% (active); in the test with MOLT-4 leukemia, -29.5% (active).

For the compound `COc1cc(NCCN(CC(C)C)CC(C)C)c2ncc(C)cc2c1`, the growth was 34.2% in the test with HCT-15 colon; 95.3% with SNB-75 CNS; 85.3% in the test with SNB-19 CNS; 67.9% with U251 CNS; 47.8% with PC-3 prostate; 23.6% in the test on SK-MEL-5 melanoma. The growth is 53% with UACC-62 melanoma; 15.5% in the test on LOX IMVI melanoma; 79.7% in the test with SK-MEL-28 melanoma; 74.8% in the test on SK-MEL-2 melanoma; 74.9% in the test with EKVX NSCLC; 74.7% with SN12C renal. The growth was 64% in the test with UO-31 renal; 139% with TK-10 renal; 77.7% in the test on ACHN renal; 113% in the test with A498 renal; 86.4% in the test on CCRF-CEM leukemia; 54.9% with MOLT-4 leukemia.

As to `COC(=O)[C@]12CC[C@@H](C)[C@H](C)[C@@H]1C1=CC[C@@H]3[C@@]4(C)C[C@@H](OC(=O)/C=C/c5ccccc5)[C@H](O)[C@@](C)(CO)[C@@H]4[C@H](O)C[C@@]3(C)[C@]1(C)CC2`, the growth is -20.9% (active) in the test with HCT-15 colon; 44.1% in the test with SNB-75 CNS; 14.3% in the test on SNB-19 CNS; -28.5% (active) in the test with U251 CNS; 11.3% in the test with PC-3 prostate; 18.3% with SK-MEL-5 melanoma. Besides, the growth with UACC-62 melanoma is 21.4%; in the test with LOX IMVI melanoma, -96.4% (active); with SK-MEL-28 melanoma it was 4.73% (active); with SK-MEL-2 melanoma it was 47.8%; with EKVX NSCLC it was 33.8%; with SN12C renal, -83.2% (active). Also, the growth is 19.6% in the test with UO-31 renal; 18.1% in the test on TK-10 renal; 3.47% (active) in the test on ACHN renal; 15.6% in the test on CAKI-1 renal; 18.8% in the test with CCRF-CEM leukemia; 0.848% (active) in the test with MOLT-4 leukemia.

Take `CO[C@H](C(=O)N[C@@H](CCCCNC(=O)OCc1ccccc1)C(=O)OC(C)(C)C)[C@@H]1Cc2cc3cc(OC4CC(OC5CC(O)C(O)C(C)O5)C(O)C(C)O4)c(C)c(O)c3c(O)c2C(=O)[C@H]1OC1CC(OC2CC(OC3CC(C)(O)C(O)C(C)O3)C(O)C(C)O2)C(O)C(C)O1` (some centres undefined): the growth with HCT-15 colon was 26.6%; in the test on SNB-75 CNS, -94.3% (active); in the test with SNB-19 CNS it was -51.6% (active); in the test with U251 CNS it was -82.3% (active); in the test with PC-3 prostate, 3.14% (active); in the test on SK-MEL-5 melanoma, -97.7% (active). The growth was -62.7% (active) with UACC-62 melanoma; -62.8% (active) in the test on LOX IMVI melanoma; -55.7% (active) in the test on SK-MEL-28 melanoma; -25.1% (active) with EKVX NSCLC; -7.42% (active) in the test with SN12C renal; 10.5% in the test on UO-31 renal. Also, the growth was -9.57% (active) with TK-10 renal; -2.61% (active) in the test on ACHN renal; 22.6% with CAKI-1 renal; -89.9% (active) in the test with A498 renal; 3.09% (active) in the test with CCRF-CEM leukemia; -12.6% (active) in the test with MOLT-4 leukemia.

`N#CC1(C#N)C(c2cccs2)NC(c2cccs2)C1(C#N)C#N` (centres undefined): the growth is 94.5% in the test on HCT-15 colon; 75.1% in the test with SNB-75 CNS; 106% in the test on SNB-19 CNS; 104% in the test on U251 CNS; 94.6% in the test on PC-3 prostate; 114% with SK-MEL-5 melanoma. Moreover, the growth in the test with UACC-62 melanoma is 101%; with LOX IMVI melanoma it was 93.9%; in the test on SK-MEL-28 melanoma, 109%; in the test with SK-MEL-2 melanoma it was 102%; in the test with EKVX NSCLC, 94%; in the test on SN12C renal, 105%. The growth in the test on UO-31 renal was 71.4%; in the test with TK-10 renal, 114%; in the test with ACHN renal, 102%; with A498 renal, 116%; in the test on CCRF-CEM leukemia, 100%; in the test on MOLT-4 leukemia it was 95.3%.

With `Cc1cccc(Cl)c1NC(=O)c1cnc(Nc2cc(N3CCOCC3)cc(N3CCOCC3)c2)s1`, the growth was 22.2% in the test on HCT-15 colon; -43.3% (active) in the test on SNB-75 CNS; 47.4% in the test with SNB-19 CNS; 54.6% in the test with U251 CNS; 45.7% in the test with PC-3 prostate; 65.1% in the test on SK-MEL-5 melanoma. The growth in the test with UACC-62 melanoma is 41.6%; in the test on LOX IMVI melanoma it was -71.8% (active); in the test on SK-MEL-28 melanoma, 63.6%; in the test with EKVX NSCLC, 33.1%; in the test on SN12C renal it was 30%; in the test with UO-31 renal, -0.169% (active). The growth was -65.2% (active) in the test with TK-10 renal; -7.5% (active) in the test with ACHN renal; -37.8% (active) with CAKI-1 renal; -22.6% (active) in the test on A498 renal; 63.2% in the test on CCRF-CEM leukemia; 27.8% in the test with MOLT-4 leukemia.

Turning to `CS(=O)(=O)CCNCc1ccc(-c2ccc3ncnc(Nc4ccc(OCc5cccc(F)c5)c(Cl)c4)c3c2)o1`, the growth in the test on HCT-15 colon is -3.39% (active); with SNB-75 CNS, -97.2% (active); in the test on SNB-19 CNS it was 3.57% (active); with U251 CNS, -84.8% (active); with PC-3 prostate it was -20.6% (active); with SK-MEL-5 melanoma, -98.9% (active). Also, the growth in the test on UACC-62 melanoma is -52.4% (active); with LOX IMVI melanoma, -72.5% (active); with SK-MEL-28 melanoma, -95.7% (active); in the test with EKVX NSCLC it was 29.9%; with SN12C renal, -17.9% (active); with UO-31 renal it was 19.6%. Besides, the growth in the test with TK-10 renal was 7.31% (active); with ACHN renal, 30.2%; in the test on CAKI-1 renal, 40.1%; in the test on A498 renal it was 7.48% (active); in the test on CCRF-CEM leukemia, 5.76% (active); in the test with MOLT-4 leukemia, 4.21% (active).

On to `CN1CCC(CNc2ccc3ncc(-c4cccc(OC(F)(F)F)c4)n3n2)CC1`, for which the growth is -35.2% (active) in the test with HCT-15 colon; -75.1% (active) with SNB-75 CNS; -48.6% (active) in the test on SNB-19 CNS; -89.2% (active) in the test on U251 CNS; -20.6% (active) with PC-3 prostate; -99.1% (active) in the test with SK-MEL-5 melanoma. For the same compound, the growth is -95% (active) in the test on UACC-62 melanoma; -83.5% (active) in the test with LOX IMVI melanoma; -86.4% (active) in the test on SK-MEL-28 melanoma; 4.31% (active) in the test on EKVX NSCLC; -81.2% (active) with SN12C renal; -95.1% (active) in the test with UO-31 renal. The growth was -4.7% (active) in the test on TK-10 renal; -54.7% (active) in the test with ACHN renal; -79.8% (active) in the test with A498 renal; -5.49% (active) in the test on CCRF-CEM leukemia; -5.02% (active) in the test on MOLT-4 leukemia.

On to `CC(=Nc1ccccc1)C1=C(O)C(Cc2ccc(O)cc2)NC1=O` (centres undefined), for which the growth in the test with HCT-15 colon was 12.1%; in the test on SNB-75 CNS, 15.2%; with SNB-19 CNS, 34%; with PC-3 prostate, 15.7%; with SK-MEL-5 melanoma, -44% (active); in the test on UACC-62 melanoma, 28.6%. For the same compound, the growth in the test on LOX IMVI melanoma is 19.2%; in the test with SK-MEL-28 melanoma, 40%; in the test on SK-MEL-2 melanoma, 42.2%; in the test with EKVX NSCLC, 20.4%; with SN12C renal it was 43.5%; in the test with UO-31 renal, 42.3%. Also, the growth was 68.2% in the test with TK-10 renal, 33.2% in the test on ACHN renal, -25.6% (active) in the test on A498 renal and -3.04% (active) in the test with MOLT-4 leukemia.
